# Assay outcomes: PubChem BioAssay, National Center for Advancing Translational Sciences (NCATS)
# IL1B secr inh: inflammasome signaling inhibition, IL-1 beta readout | THP-1 LPS/ATP IL-1B secretion, AlphaLISA, 16 h; stronger effect = lower value | activity change, % at 57.5 µM | actives 4.7% (n = 360,000) | AID 743279; in the data active = activity change below about -50%; inconclusive = mostly about -30% to -49%
#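 Secreted IL-1B measured by AlphaLISA bead assay after 16 h compound exposure of THP-1 cells; compounds (final up to 57.5 uM) added 1 h before LPS (250 ng/mL) and ATP (1.25 mM) stimulation; lower signal means less secretion.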
# DT40 TDP1 CPT: growth inhibition of DT40 Tdp1-/-;hTDP1 cells with camptothecin (screen for TDP1 inhibitors) | actives 12% (n = 420,000) | chicken DT40 Tdp1-/-;hTDP1 cells + 20 nM CPT, ATP luminescence, 48 h | Potency, µM (series often up to 46.2 µM), inactives show at the highest dose activity change, negative = growth inhibition, actives largely listed as inhibitors | AID 686979; note: potency is the fitted concentration of half-maximal effect; nearly all actives have a fitted effect of over 55% in size
#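 Chicken DT40 Tdp1-/- cells stably complemented with human TDP1 were seeded at 400 cells/well in medium containing 20 nM camptothecin, exposed to pin-transferred compounds, and grown at 37 °C for at least 48 hr. Viability was read as ATP luminescence.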
# HT1080 IDH1KD tx: toxicity to HT-1080 IDH1 knockdown cells (counter line). HT-1080 IDH1 knockdown viability, ATP luminescence, 48 h. Potency, µM (highest dose often 46.1 µM), for inactives: top-dose activity, negative = toxicity, actives largely listed as cytotoxic. actives 2% (n = 360,000). AID 686971;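 note: potency is the fitted concentration of half-maximal effect; 0% = DMSO wells and -100% = cell-free medium wells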
#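 Luminescent ATP read-out (CellTiter-Glo, 10 min at room temperature) after 48 h compound exposure at 37 °C gave viability of IDH1-knockdown HT-1080 cells. Activity was normalised to DMSO and cell-free wells, then fitted as concentration-response curves.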
# HT1080-NT tox: kills 2HG-producing HT-1080-NT fibrosarcoma cells; HT-1080-NT fibrosarcoma viability, CellTiter-Glo ATP luminescence, 48 h; Potency, µM (doses to about 46.1 µM), for the others: top-dose activity, negative = less viability, actives largely listed as cytotoxic; actives 1.6% (n = 360,000); AID 686970;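 note: NT is the 2HG producing partner of a matched IDH1 knockdown line; potency is the fitted concentration of half-maximal effect; 0% = DMSO-treated cells and -100% = media-only wells without cells; nearly all actives have a fitted effect of over 55% in size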
#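 Viability by CellTiter-Glo luminescence after 48 h compound exposure at 37C of HT-1080-NT cells (750/well, RPMI, 5% FBS). % activity scaled between DMSO wells and medium-only wells, then curve-fitted and categorized by curve class.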
# DT40 TDP1 no CPT: qHTS for Inhibitors of human tyrosyl-DNA phosphodiesterase 1 (TDP1): qHTS in cells in absence of CPT. actives 15% (n = 420,000). Potency, µM (titrated, usually from 46.2 µM), for the others: top-dose activity change, negative = growth inhibition, hits mostly inhibitors. DT40 Tdp1-/- hTDP1 cells, no CPT, ATP luminescence, 48 h; note: potency is the fitted concentration of half-maximal effect; nearly all actives have a fitted effect of over 55% in size
#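 Stably hTDP1-transfected Tdp1-null chicken DT40 cells were treated with library compounds minus camptothecin and grown for at least 48 hr at 37 °C, after which cellular ATP was quantified by luminescence.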
# uPA surface inh: inhibitors of cell surface uPA generation. Potency, µM (series often up to 38.3 µM), without a hit: at the top dose activity change, negative = inhibition, hits mostly inhibitors. actives 0.31% (n = 330,000). cell surface uPA generation assay, qHTS; active = well fitted inhibition curve with a large enough effect; inconclusive = small, poorly fitted or top-dose-only effect; inactive = no such curve, though single readings can be large or run the other way; tested in mouse RAW 264.7 cells; note: potency is the fitted concentration of half-maximal effect; nearly all actives have a fitted effect of over 55% in size
# Numbers without * were called inactive; ? = inconclusive; · = no result shown; [ ] = another dose, or the depositor's remark. Compounds with a hit are over-represented: about 19% of the library has one in this group of screens. Unless noted, calls come from the whole dose curve; as a rule, active = well fitted curve in the direction sought with a large enough effect; inconclusive = small, poorly fitted or top-dose-only effect, or another doubt; inactive = no such curve, though single readings can be large; an effect the other way counts as inactive or inconclusive. Unless noted, % is set by controls: 0 for no effect and ±100 for the full control effect.
SMILES,IL1B secr inh,DT40 TDP1 CPT,HT1080 IDH1KD tx,HT1080-NT tox,DT40 TDP1 no CPT,uPA surface inh
CCOc1ccc(-c2cc3c(=O)n(CC(=O)Nc4c(C)cccc4C)ccn3n2)cc1,·,-1%,·,·,-12%,·
COc1ccc(N(CC(=O)NCc2cccs2)S(=O)(=O)c2cccc(C)c2)cc1,-1,?,-9%,0%,-27%,6%
O=c1[nH]cnc2n[nH]nc12,·,-8%,·,·,?,·
COc1cc(=O)n2c(c1C(=O)NC(C)c1ccco1)CCN(Cc1cc(C)ccc1C)CC2 (configuration not stated),·,-5%[9.04 µM],·,·,-17%,·
Cc1ccccc1CN1CCN(C(=O)[C@H]2O[C@@H](n3cnc4c(N)ncnc43)[C@H](O)[C@@H]2O)CC1,-24,?,5%,9%,?,·
CN(C)CCNC(=O)c1cccc(-c2cnc3c(NC=O)cc(/C=C/c4ccccc4)cn23)c1,0,3.7µM*,?,?,5.2µM*,·
CCN(CC)C(=O)CSc1nc(N)c(C#N)c(-c2cccs2)c1C#N,24,-10%,?,?,-3%,·
C=C(C)C1CC=C(C)CC1 (configuration not stated),·,-11%,·,·,-1%,·
O=C(COC(=O)c1ccc(Cl)nc1)NCCc1ccc(F)cc1,-8,8%,-4%,-1%,3%,8%
COc1ccccc1CNC(=O)C(CC(C)C)N1Cc2ccccc2C1=O (configuration not stated),·,9.2µM*,·,·,21µM*,·
Cc1ccc2cccc(NC(=O)c3ccc(C#N)cc3F)c2n1,·,-18%,·,·,-12%,·
CCn1c(=O)c2cc(C(=O)NCCc3cccc(C)c3)sc2c2ccccc21,·,-4%,·,·,-14%,·
Cc1ccc(C2=Nc3ccccc3N(CC(=O)NCc3ccc(Cl)cc3)C(=O)C2)cc1C,·,?,·,·,15µM*,·
O=C(NCC1CCOCC1)c1ccc(-c2ccc(F)c(F)c2)c2ccoc12,-92*,12µM*,?,-16%,10µM*,·
CCC(C(=O)NC(C)(C)C)n1c(-c2ccc3c(c2)OCO3)nc2ccccc21 (configuration not stated),16,?,9%,10%,?,·
CC1(C(=O)O)CCCN(C(=O)C2(c3ccc(Cl)cc3)CCCC2)C1 (configuration not stated),21,7%,7%,0%,0%,·
Cc1cccc(NC(=O)COC(=O)CCc2c[nH]c3ccccc23)c1,0,?,4%,4%[9.24 µM],-9%,-2%
CCC(=O)NS(=O)(=O)c1ccc(-c2c(-c3ccccc3)noc2C)cc1,·,-1%,·,·,-20%,·
S=C(N/N=C/c1ccc(Cl)c(Cl)c1)Nc1ccccc1Cl,-17,23µM*,8.2µM*,15µM*,?,7%
COc1ccc(Nc2ccc(OC)cc2)cc1,-52*,-15%,12%,10%,-4%,-5%
CC(=O)Oc1ccc(Cn2c(C)c(C(=O)N(C)Cc3ccc(F)cc3)sc2=O)cc1,-3,?,-14%,5%,?,·
CC1CCCCN1C(=O)CSc1nc2ccccc2nc1Cc1ccc(Cl)cc1 (configuration not stated),·,18µM*,·,·,?,·
Clc1ccccc1N1CCN(c2ncnc3c2c(-c2ccccc2)cn3-c2ccccc2)CC1,·,?,·,·,21µM*,·
Oc1ccc(-c2csc(-c3cccnc3)n2)c(O)c1,?,?,-19%,?,?,-14%
S=C(Nc1ccccc1)Nc1ccc(Br)cn1,0,6.5µM*,-3%,-7%,3.7µM*,-3%
SMILES,IL1B secr inh,DT40 TDP1 CPT,HT1080 IDH1KD tx,HT1080-NT tox,DT40 TDP1 no CPT,uPA surface inh
CCC(C)Sc1cc(-c2nc3ccc(C)cn3c2NCc2ccccc2)ccc1OC (configuration not stated),-102*,4.6µM*,?,?,4.1µM*,4.5µM*
COc1cc(CNc2nccn3ccnc23)cc(OC)c1,28,?,2%,17%,?,·
CCCCn1c(=O)c2c(nc3n2CCCN3Cc2ccccc2)n(C)c1=O,26,?,22%,19%,23µM*,-2%
COc1cccc(CNC(=O)c2ccc3nc(-c4ccc(F)cc4)c(-c4ccc(F)cc4)nc3c2)c1,·,21µM*,·,·,13µM*,·
CCc1nn(CC(=O)Nc2cccc(C(C)=O)c2)c(=O)c2cc3sccc3n12,·,18µM*,·,·,?,·
CC(C)(C)c1ccc(/C=N/NC(=O)C2CCCC2)cc1,-9,21µM*,-23%,-8%,13µM*,-9%
CC(=O)c1c(C)[nH]c(C(=O)OCC(=O)Nc2cc(S(=O)(=O)N3CCCC3)ccc2Cl)c1C,75,?,-3%,3%,23µM*,-8%
CC(=O)c1cccc(NC(=O)CN2C(=O)c3ccccc3Sc3ncccc32)c1,·,16µM*,·,·,8.2µM*,·
O=C(Cn1c(=O)nc(-c2ccccc2)c2ccccc21)Nc1ccc(Cl)c(C(F)(F)F)c1,·,7%,·,·,7%,·
CN(c1ccccc1)c1nc(N)c([N+](=O)[O-])c(NCCO)n1,37,-17%,-2%,11%,5%,8%
CCCCNc1ncnc2oc(-c3ccco3)c(-c3ccco3)c12,·,6.3µM*,·,·,6.3µM*,·
C#CCN(C[C@@H]1[C@@H](OC(=O)Nc2cccs2)[C@@H](OC(=O)Nc2cccs2)Cn2c(=O)n(CCCCCC)c(=O)n21)S(=O)(=O)c1ccc(C)cc1,-6,?,-10%,-2%,?,·
CC(=O)NC(c1ccccc1)c1nc(-c2cccc(C(F)(F)F)c2)cs1 (configuration not stated),0,?,8%,15%,?,·
COc1ccc(-c2nn(-c3ccccc3)cc2/C=N/N2C(=O)CSC2=S)cc1,-106*,18µM*,2%,25%,16µM*,·
CCOC(=O)N1CCN(C(C(=O)NC2CCCC2)C(C)C)CC1 (configuration not stated),26,-4%,10%,16%,-11%,·
Cc1noc(C)c1CSCC(=O)Nc1cc(Cl)ccc1N1CCCCC1,?,-26%,-1%,2%,?,32%
